Measured values reported in PubChem BioAssay AID2174 (The Scripps Research Institute Molecular Screening Center, 2009).
In all, about 320,000 compounds went through this assay and about 500 (0.16%) were called active. What follows is part of a selection rich in actives, with near analogues and random picks from the rest. A number with no mark means an inactive call.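 The calls were made as follows: active = inhibition above the mean of all tested compounds plus 3 SD, set per campaign (cut at about 14% in these data); inactive = the rest.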

target: Acyl-protein thioesterase 1 (Homo sapiens) (UniProt O75608); test: inhibition of human lysophospholipase 1 – biochemical, fluorescence polarization, FP-Rh probe ABPP, counter-screen for PME1 inhibitor project, primary screen (AID 2174); settings: recombinant LYPLA1, FP-Rh probe fluorescence polarization; at 5.9 µM; active compounds read high;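 also: inhibitors block serine hydrolase probe labeling of LYPLA1 so polarization falls; 0% = enzyme with DMSO and 100% = wells lacking LYPLA1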
Sequence (O75608 whole entry, looked up): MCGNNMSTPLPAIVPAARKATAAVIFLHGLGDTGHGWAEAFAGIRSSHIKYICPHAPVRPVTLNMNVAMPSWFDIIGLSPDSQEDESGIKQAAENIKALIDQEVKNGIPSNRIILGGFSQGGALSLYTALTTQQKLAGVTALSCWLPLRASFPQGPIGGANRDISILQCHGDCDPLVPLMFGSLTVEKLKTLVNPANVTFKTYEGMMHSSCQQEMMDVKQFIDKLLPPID

Row | Compound | inhibition
1 | CCOC(=O)c1cc2cc(-c3c(C(=O)OCC)oc4cc(O)cc(O)c4c3=O)ccc2o1 | 9.58%
2 | CCN(CC)C(=O)CSc1ncnc2c1cnn2-c1ccccc1 | -1.45%
3 | Cc1ccc(S(=O)(=O)N2CCC(C(=O)N[C@@H](C)C(=O)NCc3ccco3)CC2)cc1 | 48% (active)
4 | CC(C)CCNC(=O)CCNS(=O)(=O)c1ccc(Cl)cc1 | -1.02%
5 | COc1ccc(S(=O)(=O)N(CCCN2CCCC2=O)Cc2cc3c(C)ccc(C)c3[nH]c2=O)cc1 | -0.26%
6 | COC(=O)c1ccc2ccccc2c1OC1OC(CO)C(O)C(O)C1NC(C)=O (stereo unspecified) | -2.18%
7 | O=C(CCNS(=O)(=O)c1ccccc1C(F)(F)F)Nc1ccncc1 | -2.82%
8 | COc1cc(OC)cc(C(=O)NNC(=O)CNC(=O)c2ccc(Br)o2)c1 | -3.43%
9 | CC1Cn2c(nnc2-c2cccs2)S1 (stereo unspecified) | -1.86%
10 | CC(=O)Nc1ccc(C(=O)N(C2=NC(C)CS2)c2ccc(Cl)cc2)cc1 (stereo unspecified) | -16.3%
11 | O=c1c(-c2cccc(Cl)c2)c[nH]n1-c1ccccc1 | -3.25%
12 | CCN1C(=O)/C(=C2/Sc3ccccc3N2CCCS(=O)(=O)O)SC1=S | 14.2% (active)
13 | CCN1CCN(CCNC(=O)c2ccc3c(c2)NC(=O)/C(=C\c2ccc(OC)c(OC)c2)S3)CC1 | 24.7% (active)
14 | CN=C1SC(C(=O)O)CC(=O)N1C (stereo unspecified) | -2.92%
15 | COc1ccc(N2CC(C(=O)NCCN3C(=O)S/C(=C\c4cccnc4)C3=O)CC2=O)c(OC)c1 (stereo unspecified) | 67.3% (active)
16 | COc1ccc(S(=O)(=O)N/N=C\c2ccc(OC)c(COc3ccc(C)cc3[N+](=O)[O-])c2)cc1 | 3.24%
17 | CC(=O)N1CCN(C(=O)c2cc(-c3ccc(Cl)s3)nc3ccccc23)CC1 | -4.07%
18 | O=C(Cc1ccccc1F)NC1CCSc2ccccc21 (stereo unspecified) | -2.96%
19 | CCCN(CCC)C(=O)C1c2ccccc2Oc2ccccc21 | -1.51%

Row | Compound | inhibition
20 | Cc1ccc(S(=O)(=O)N2CCC(C(=O)N[C@@H](C)C(=O)NCCc3ccccc3)CC2)cc1 | 2.54%
21 | CC(C)(CNC(=O)CNC(=O)C1CCCCC1)N1CCOCC1 | -3.79%
22 | O=C(CCn1c(SCC(=O)c2ccccc2)nc2ccccc2c1=O)NCc1ccc(F)cc1 | 33.2% (active)
23 | COc1cccc(NC(=O)N2CCCC2C(=O)NC2CCCCC2)c1 (stereo unspecified) | 15.1% (active)
24 | CCCCn1c(N)c(N(CCC(C)C)C(=O)c2ccc([N+](=O)[O-])o2)c(=O)[nH]c1=O | -7.18%
25 | CSc1nc(-c2ccccc2)nc(C(Cl)Cl)n1 | 3.5%
26 | COC(=O)c1sc(=S)n(-c2ccc(Cl)cc2)c1C | 0.52%
27 | Cc1ccc(N2CCN(/N=C/c3cccs3)CC2)cc1 | 2.05%
28 | CCN(Cc1ccccc1)S(=O)(=O)c1cc(C(=O)O)ccc1OC | -4.32%
29 | Cc1ccc(OCC(=O)Oc2ccccc2[N+](=O)[O-])cc1 | 1.05%
30 | COC(=O)C1=C(C(=O)OC)[C@@H]2N(C)c3ccccc3[C@@]23C[C@@H](C(=O)OC)N(C(C)=O)C3=N1 | -0.85%
31 | COCCOC(=O)c1sc(=S)n(CCOC)c1N | 19.7% (active)
32 | O=C(NC(Cc1ccc(O)cc1)C(=O)O)/C(=C/c1ccccc1)NC(=O)c1ccccc1 (stereo unspecified) | -3.61%
33 | COc1ccc(C(C)NC(=O)C2CCCC2)cc1 (stereo unspecified) | 0.96%
34 | COc1cccc(NC(=O)C2CCCN2C(=O)OCc2ccccc2)c1 (stereo unspecified) | 1.14%
35 | O=C(O)c1ccccc1-c1ccccc1C(=O)NCCc1ccccc1 | -3.92%
36 | COc1ccc(C2C(C#N)=C(N)Oc3n[nH]c(C)c32)cc1CN1CCN(c2ccc(F)cc2)CC1 (stereo unspecified) | -1.23%
37 | CC1(C)CC(=O)C/C(=N\NC(=O)c2cccs2)C1 | -2.89%
38 | Cc1cc2ccccn2c1C(=O)c1cccc(S(=O)(=O)N2CCOCC2)c1 | -1.9%

Row | Compound | inhibition
39 | CCN1C(=O)/C(=c2\s/c(=C3\Sc4ccccc4N3C)c(=O)n2C)N(C)C1=S | -0.75%
40 | O=C(N/C(=C\c1ccc(F)cc1)C(=O)N1CCCCCC1)c1ccccc1 | -1.76%
41 | Cc1ccc(Oc2ccc3c(c2)C(=O)N(c2cccc4cccnc24)C3=O)cc1 | -5.81%
42 | CC1CCCCC1NC(=O)NC(=O)COC(=O)C1=NN(c2ccccc2)C(=O)CC1 (stereo unspecified) | -3.28%
43 | COCCCN(C(=O)CSCc1ccc(C)cc1)c1c(N)n(Cc2ccccc2)c(=O)[nH]c1=O | -5.33%
44 | CC1=C(C)C(=O)OC(C(C)C2CCC3C4CC=C5CC(OC6OC(COC7OC(CO)C(O)C(O)C7O)C(O)C(O)C6O)CC(O)C5(C)C4CCC23C)C1 (stereo unspecified) | -11.7%
45 | COC(=O)c1cc2c(ccn2C)n1C | -0.69%
46 | Cc1ccccc1C(=O)NC(=S)NC1CC1 | -2.2%
47 | CCOC(=O)NN1C(=O)c2ccccc2NC1c1ccccc1O (stereo unspecified) | 2.15%
48 | Cc1cc(-c2ccccc2)nc(N2CCC(C(=O)NC34CC5CC(CC(C5)C3)C4)CC2)n1 | -0.18%
49 | COc1ccc(/C=C(\NC(=O)c2ccccc2)C(=O)NCCN2CCOCC2)cc1OC | -3.08%
50 | CCOC(=O)C1=C(CC)Nc2ccccc2N=C1NC(=O)c1cccc(S(=O)(=O)N2CCCC2)c1 | -0.79%
51 | Cc1ccc(S(=O)(=O)N2CCC(C(=O)N[C@@H](C)C(=O)NCc3ccccc3)CC2)cc1 | -4.86%
52 | CCn1cc(-c2cc(C(=O)O)on2)c(C)n1 | -0.98%
53 | Cc1ccccc1NC(=O)NC1(C(=O)N2CCCC2)CCCCC1 | 5.72%
54 | C=CCNC(=O)c1cc(-c2ccccc2O)on1 | -0.65%
55 | O=C(CC1Nc2ccccc2NC1=O)Nc1ccccc1 (stereo unspecified) | -11.2%
56 | O=C1CN(C(=O)COc2c(Cl)cccc2Cl)c2ccccc2N1 | -0.08%
